# Assay outcomes deposited in PubChem BioAssay by Broad Institute.
# LGR2 antag = Drosophila LGR2 receptor signaling inhibition. HEK293 LGR2, CRE-luciferase, bursicon-stimulated, 4 h. inhibition, % at 9.99 µM. 380,000 tested, 0.35% active. AID 720647;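 active = drop in luminescence signal, shown as inhibition above about 50% in the replicate tests, limit read from the data, passing the limit was not always enough; inconclusive = probably only some replicates passing the limit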;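 note: agonist challenge used bursicon conditioned medium at about half maximal strength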
# TRPM1 prom inh = MITF TRPM1 promoter inhibition in SK-MEL-5 cells; inhibition, % at 12.5 µM; 330,000 tested, 0.83% active; SK-MEL-5 TRPM1 promoter luciferase, 24 h; AID 488899;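 active = mean inhibition across replicates of 60% or more, whatever share of single replicates reaches that level; inconclusive = some that reach 60%, reason not given; inactive = mean inhibition across replicates below 60%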
# EWS-Fli inh = blocks EWS/Fli oncoprotein-driven transcription. A673 NR0B1-luciferase reporter, viability-normalised. inhibition, % at 12.6 µM. 350,000 tested, 0.67% active. AID 651661;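 active = mean inhibition of at least 50% after viability correction, with every replicate also passing that limit; inconclusive = mean reaches 50% but only one of two replicates passes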;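 note: firefly luciferase signal divided by Alamar Blue viability fluorescence both relative to DMSO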
# LMP1 NFkB inh = reduces LMP1-driven NF-kappaB luciferase signal. LMP1-induced NF-kappaB luciferase reporter cells, luminescence. inhibition, % at 12.5 µM. 350,000 tested, 0.69% active. AID 504558; in the data active = inhibition above about 41%; inconclusive = no clear call, values can overlap the other calls
# Shn3 3UTR inh = inhibitors of Schnurri-3 3'UTR reporter in osteoblasts | Clone20 osteoblast Shn3 3'UTR firefly luciferase, 24 h | inhibition, % at 12.5 µM | 360,000 tested, 0.52% active | AID 588674;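 active = mean inhibition of at least 75% with every replicate also reaching 75%; inconclusive = mean inhibition at least 75% but some replicate below; inactive = mean inhibition below 75%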
# PAX8 reporter = inhibitors of PAX8 transcriptional activity in RMG-I cells. 360,000 tested, 1.2% active. inhibition, % at 12.6 µM. AID 652154. RMG-I TPO-luciferase reporter, SteadyGlo, 24 h;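 active = mean replicate inhibition at least 60% with every replicate also reaching 60%; inconclusive = only one of the two criteria is met; inactive = mean below 60% and not all replicates reaching 60%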;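 note: luciferase light reporting Pax8 driven TPO promoter activity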
# A number is an active result; i = inactive; ? = inconclusive; nt = no result shown. In the library only some 2.2% were active in any assay of this set; here they are far more common.
SMILES,LGR2 antag,TRPM1 prom inh,EWS-Fli inh,LMP1 NFkB inh,Shn3 3UTR inh,PAX8 reporter
COCCNC(=O)C[C@@H]1C[C@H]2c3cc(NC(=O)Nc4ccc(C(F)(F)F)cc4)ccc3O[C@H]2[C@H](CO)O1,i,nt,i,nt,nt,91.1
CC1C2CC(C/C2=N/NC(=O)c2cccs2)C1(C)C (configuration not stated),i,i,i,i,i,i
Cc1nc2c(-c3ccc(Cl)cc3)c(C)[nH]n2c(=O)c1Cc1ccccc1,i,i,i,43,i,62
COCC(=O)Nc1ccc2c(c1)[C@@H]1C[C@H](CC(=O)NCc3cccnc3)O[C@@H](CO)[C@@H]1O2,i,nt,i,nt,nt,i
O=C(Nc1ccc(N2CCCC2)c(Cl)c1)c1ccc([N+](=O)[O-])o1,i,73,i,i,i,i
Cc1cccc(N2CCN(C(=O)c3[nH]c(C(F)(F)F)nc3-c3ccccc3)CC2)c1C,nt,nt,i,nt,i,77
COc1ccc(CCNC(=O)[C@H](C)N2C(=O)N3CCc4c([nH]c5ccccc45)[C@@]3(C)C2=O)cc1OC,i,i,i,i,i,nt
Cc1cc(C=C2C(=O)c3ccccc3C2=O)c(C)n1-c1ccccc1,nt,72,nt,i,i,nt
COc1ccc(C2C(C#N)=C(N)Oc3c2ccc2cccnc32)cc1OC (configuration not stated),i,i,i,i,i,86
C[C@@H]1CN([C@@H](C)CO)C(=O)Cc2cc(N(C)C)ccc2O[C@H]1CN(C)Cc1ccc(Oc2ccccc2)cc1,i,nt,i,nt,nt,81.5
CCCNC(=O)C[C@@H]1CC[C@@H]2[C@H](COC[C@H](O)CN2C(=O)Nc2ccc3c(c2)OCO3)O1,i,nt,i,nt,nt,i
C=C1C(=O)C23CCC4C(C)(C(=O)OC)CCCC4(C)C2CCC1(O)C3 (configuration not stated),nt,117,56,62,96,134
CCOc1ccccc1N(CC(=O)Nc1ccc(S(=O)(=O)N2CCOCC2)cc1)S(=O)(=O)c1ccc(Cl)cc1,i,i,i,i,i,62
CO[C@H]1CN(C)C(=O)c2ccc(NC(=O)c3ccccc3)cc2OC[C@H](C)N(CC2CC2)C[C@H]1C,i,nt,i,nt,nt,nt
CN(CC(=O)Nc1cccc(S(=O)(=O)N2CCOCC2)c1)CC(=O)Nc1ccc(Cl)c(C(F)(F)F)c1,i,i,i,i,88,i
CN1c2ccc(-c3ccc(C#N)cc3)cc2[C@H]2[C@H](CCN2C(=O)c2cccc(F)c2)[C@@H]1CO,i,nt,i,nt,nt,i
COc1ccc(C(CCNC(C)c2ccccc2)C(C)C)cc1 (configuration not stated),i,nt,i,nt,i,i
COCC(=O)Nc1ccc2c(c1)OC[C@@H](C)N(C(=O)c1ccccc1)C[C@H](C)[C@@H](OC)CN(C)C2=O,i,nt,i,nt,nt,nt
CCC(=O)N1CCN(c2ccccc2NC(=O)c2ccc([N+](=O)[O-])o2)CC1,i,i,i,i,i,i
Cc1cc2nc3ccc(=[N+](C)C)cc-3sc2cc1N,nt,96,nt,?,i,nt
CCN1[C@@H]2c3ccc(C4=CCCC4)c(=O)n3C[C@@H]2[C@@H](CO)[C@@H]1C(=O)NCCCN(C)C,i,nt,i,nt,nt,nt
O=C(CCN1CCCCC1)NCC[C@H]1CC[C@@H](NC(=O)C2CCCCC2)[C@H](CO)O1,i,nt,i,nt,nt,i
O=C(O)C[C@@H]1C=C[C@H](NC(=O)c2ccccc2F)[C@H](CO)O1,i,nt,i,nt,nt,i
CCCCC(CC)CN=C(N)NC(N)=NCCCCCCN=C(N)NC(N)=NCC(CC)CCCC (configuration not stated),nt,110,nt,i,97,nt
O=C1CSC(c2ccc(F)cc2)N1c1nc2ccccc2s1 (configuration not stated),i,i,nt,62,i,i
CCC(=NCc1ccccc1)c1c(C(F)(F)F)[nH]n(-c2nc3ccccc3s2)c1=O,nt,i,nt,i,i,nt
CC(=O)c1ccc(-c2cnc3c(NC=O)cc(-c4ccccc4Oc4ccccc4)cn23)cc1,i,nt,i,nt,i,84
Oc1c(Br)cc(Br)cc1/C=N/Nc1ccc(Cl)nn1,i,66,i,45,95,i
CCc1ccc2c(c1)CCCN2C(=O)c1ccccc1C(=O)O,nt,i,nt,i,88,nt
COc1cc(C2Nc3ccc4ccccc4c3C3=C2C(=O)CC(C)(C)C3)ccc1OCC(=O)O (configuration not stated),i,i,i,i,i,i
